# Screening data (PubChem BioAssay)
# Only some compounds are listed: those with a hit (about 21% of all), similar ones and a draw of the others.
# Pf growth 96h = P. falciparum growth inhibition at 96 hours; AID 504834; 320,000 tested, 6.9% active; P. falciparum luciferase reporter growth, 96 h; Potency, µM (series often up to 28.7 µM), hits mostly inhibitors
#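 Luminescence readout: decreased luciferase signal marks inhibited growth of reporter-expressing P. falciparum in infected red cells (2% hematocrit, 0.05% parasitemia final), exposed to compound two generations (96 h, 37 C, 5% CO2).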
# NS1 inh = blocks influenza NS1 protein function | Potency, µM (top dose mostly 46.1 µM) | 270,000 tested, 0.4% active; calls by dose curve; note: actives are rising curves; nearly all actives have a fitted effect of over 50% in size
#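 Recovery from NS1-induced slow growth read by OD600 in budding yeast switched to galactose assay medium (pH 6.0, -URA) at 1:100 dilution. Compound 23 nl per well; the matching strain lacking NS1 serves as control.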
# Pf growth 48h = P. falciparum growth inhibition at 48 hours (one generation). P. falciparum luciferase growth in erythrocytes, 48 h. Potency, µM (top dose mostly 28.7 µM), usual class: inhibitors. 310,000 tested, 5.9% active. AID 504832
#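 Parasite viability was followed by luminescence of a genomically integrated firefly luciferase. Cultures held 0.1% parasitemia at 2% hematocrit (final), incubated under 5% CO2 at 37 C.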
# Shiga toxin inh = inhibitors of Shiga toxin in Vero cells. inhibition, % at 38.7 µM. Vero cells, Shiga toxin protein synthesis inhibition reporter. 290,000 tested, 9.2% active; in the data active = inhibition mostly above about 28%, no sharp cut-off; inactive = mostly below about 43%
# Cycloheximide cs = counter-screen for Shiga toxin inhibitors: cycloheximide protein synthesis inhibition. cell reporter, cycloheximide protein synthesis inhibition counterscreen. max response, %. 300,000 tested, 12% active. AID 2314; in the data active = max response mostly above about 13%, no sharp cut-off; inactive = mostly below about 14%; note: read at 38.3 µM for the half of the compounds with a filed dose
# Hits are given with their value; . = inactive; ? = inconclusive; / = not tested or not shown; [ ] = another dose, or the depositor's remark. Unless noted, calls come from the whole dose curve; as a rule, active = well fitted inhibition curve with a large enough effect; inconclusive = small, poorly fitted or top-dose-only effect, or another doubt; inactive = no such curve, though single readings can be large or run the other way.
SMILES,Pf growth 96h,NS1 inh,Pf growth 48h,Shiga toxin inh,Cycloheximide cs
O=C(COC(=O)c1ccc(F)cc1F)NCCNC(=O)COC(=O)c1ccc(F)cc1F,.,.,.,.,.
CN(CC(=O)NCc1ccc(F)cc1)S(=O)(=O)c1ccc(Br)s1,.,.,.,.,.
FC(F)c1nc2ccccc2[nH]1,.,.,.,.,.
COc1ccccc1OCc1ccc(C(=O)c2ccccc2)cc1,.,.,.,/,23.2
Cc1cccc(-n2c(SCC(=O)NCc3ccco3)nc3ccccc3c2=O)c1,.,.,?,.,.
Cc1ccc(Cc2cnc(NC(=O)C3=NCCN3)s2)cc1,.,.,.,.,.
O=C(COC(=O)c1ccccc1)NCCC1=CCCCC1,.,/,.,.,14.3
COc1cccc(NS(=O)(=O)c2ccc3c(c2)CCCN3C(C)=O)c1,.,.,/,.,.
C=C(C)COc1ccc(-c2nc(N)nc(C(F)(F)F)c2-c2ccc(OC)cc2)c(O)c1,2.08µM,.,2.94µM,.,.
CC(C)CCCN1C(Nc2ccccc2)=NC[C@@H]1C,.,.,.,.,.
CC(C)Cn1c(N)c(C(=O)CSc2nc3ccccc3c(=O)n2CCCN2CCOCC2)c(=O)n(C)c1=O,.,/,.,.,.
CN(C)c1oc(/C=C/c2ccccc2)nc1C#N,.,.,.,48,44
CC(C)CN(C(=O)c1cc(=O)[nH]c2ccccc12)c1c(N)n(Cc2ccccc2)c(=O)[nH]c1=O,.,/,.,/,/
COc1ccc(C(=O)N/N=C/c2ccccc2OC(=O)c2ccccc2)cc1,.,.,?,41.2,33.4
CC(=O)c1ccc(S(=O)(=O)N2CCN(C(=O)CN3C(=O)NC4(CCCC4)C3=O)CC2)cc1,.,/,.,/,/
Cn1nnnc1SCc1ccc(C(=O)Nc2ccc(Br)cc2)cc1,.,.,.,57,47
O=C1N/C(=C\c2ccccc2)c2ccccc21,/,.,.,56.6,27.4
CCN1CCN(Cc2ccccc2NC(=O)Nc2ccc(C)cc2)CC1,.,.,.,36,24
Cc1cc(C)nc(SCC(=O)c2ccc(F)cc2)n1,.,.,.,31,17
O=C(CN(Cc1ccccc1Cl)C(=O)CNS(=O)(=O)c1ccc(F)cc1)NCC1CCCO1 (centres undefined),?,.,.,.,.
FC(F)Oc1ccc(-c2c[n+]3c(n2-c2ccccc2)CCCCC3)cc1,?,.,?,.,.
CC(=O)Nc1ccc(S(=O)(=O)NCCC(=O)Nc2cc(C)ccn2)cc1,.,/,.,/,/
COC(=O)C(C)N1C(=O)S/C(=C/c2cc(C)n(C(C)C)c2C)C1=O (centres undefined),.[5.75 µM],.,.,105.7,38.3
O=C(NC1CCC(NC(=O)C(F)(F)C(F)F)CC1)C(F)(F)C(F)F (centres undefined),13µM,.,/,.,.
Cc1ccc(S(=O)(=O)Nc2ccc3c(c2)nc(C)n3C)cc1,.,.,.,.,.
SMILES,Pf growth 96h,NS1 inh,Pf growth 48h,Shiga toxin inh,Cycloheximide cs
COc1ccccc1NC(=O)CCC(=O)Nc1ccccc1OC,.,.[9.22 µM],.,.,.
COC(=O)C1=C(C)NC(C)=C(C(=O)OC)C1C(=O)OCc1nnc(-c2ccccc2)o1,?,/,.,/,/
CC(C)(C)c1ccc(C(=O)CS(=O)(=O)c2ccccc2)cc1,.,.,.,88,38
N/C(=N\OC(=O)c1cccnc1)c1ccc(Cl)cc1Cl,.,/,.,44,22
O=C(Nc1ccccc1C(=O)NCCc1ccccc1)c1cnccn1,.,.,.,.,19
O=C(Nc1cccc([N+](=O)[O-])c1)C(=O)N1CCCCC1,.,.,?,69,43
CC1(C)Cc2c(c(-c3ccco3)nc3sc4c(NCCN5CCOCC5)ncnc4c23)CO1,?,.,8.28µM,.,.
Cn1cccc1/C=C1\SC(=Nc2ccc(O)cc2)NC1=O,?,.,?,36.9,44.3
COc1ccc(N2C(=O)c3ccc(NC(C)=O)cc3C2=O)cc1,.,.,.,.,.
Nc1ccc(C(=O)OCc2nc3c(ccc4ccccc43)[nH]2)cc1,.,.,.,80,25
C#CCOCCOCCOCCNc1nc(N2CCN(C(=O)[C@H]([C@@H](C)CC)n3cc(CCCN=C(N)N)nn3)CC2)nc(N2CCN(C(=O)[C@H](CCCCN)n3cc(CCCC)nn3)CC2)n1,11.7µM,.,?,.,.
Cc1ccc(-c2c[n+](CC(=O)c3ccc(Br)cc3)c3n2CCCCC3)cc1,.,/,5.2µM,.,.
O=C(N/N=C/c1ccc(O)c(Br)c1)c1cc2c(ccc3ccccc32)o1,?,.,?,.,.
O=C(N/N=C/c1ccoc1)c1ccc(Cl)cc1,?,.,2.6µM,.,.
COc1ccc(-c2[nH]ncc2/C=N/NC(=O)c2cccc([N+](=O)[O-])c2)cc1OC,.,.,.,.,.
CC1(C)Cc2c(c(-c3ccco3)nc3sc4c(NCC5CCCO5)ncnc4c23)CO1 (centres undefined),?,.,.,.,.
CCC(C)(C)NC(=O)c1ccc(S(=O)(=O)N(C)c2ccccc2OC)cc1,.,.,.,.,.
CCCOc1cccc(-c2nnc(N)s2)c1,.[5.75 µM],.,.,44,22
Cc1ccc(-c2noc(-c3ccccc3C(=O)NCc3ccco3)n2)cc1,.,.,.,62.6,33.1
COc1ccc(C=Nc2cccc3c(=O)[nH][nH]c(=O)c23)c2ccccc12,.,.,/,.,.
C=CCn1c(Cc2csc(N)n2)nnc1SCc1ccc(C(=O)OC)cc1,.,.,.,.,.
COc1cccc(NC(=O)c2ncc(Cl)c(Cl)c2Cl)c1,.,/,.,63.2,32.0
Cc1c(C(=S)Nc2ccccc2)cnn1-c1ccc([N+](=O)[O-])cc1,?,.,.,.,.
O=C(Nc1ccc(Cl)cc1)Nc1nccs1,.,.,.,47,30
CC(=O)c1cnc2c(-c3ccc(Cl)cc3)cnn2c1C,.,.,.,40,.
SMILES,Pf growth 96h,NS1 inh,Pf growth 48h,Shiga toxin inh,Cycloheximide cs
COc1ccc(OC)c(CN2CCN(C(=O)CNC(=O)c3ccc(C(C)(C)C)cc3)CC2)c1,12µM,/,?,/,/
CC(=O)Nc1ccc(S(=O)(=O)NCCC(=O)OCc2nnc(-c3ccccc3)o2)cc1,.,/,?,/,/
O=C(Nc1cccc(F)c1)Nc1ccnn1C1CCN(C(=O)c2cscn2)CC1,.,.,.,51,41
CC(C)(C)CC(C)(C)NC(=S)NC1CCN(Cc2ccccc2)CC1,?,.,?,.,.
O=C1NC[C@H](c2ccccc2)N(CCc2cccc3ccccc23)C1=O,.,.,.,.,.
Cc1c(C(=O)Nc2ccccn2)sc2nc3n(c(=O)c12)CCC3,.,.,.,76.6,43.2
CC(=O)c1ccc(N2CCN(C(=O)C3CCCN3S(=O)(=O)c3cccc4nsnc34)CC2)cc1 (centres undefined),13.1µM,.,?,.,.
Cn1ncc(Br)c1NC(=O)Nc1ccc(OC(F)(F)F)cc1,.,.,.,.,.
C=CCN1CCCC1CNC(=O)c1cc(S(N)(=O)=O)cc(OC)c1OC (centres undefined),.,/,.,/,/
COc1cccc(CC(NC(C)=O)C(=O)NC2CCN(S(=O)(=O)c3ccc(NC(C)=O)cc3)CC2)c1OC (centres undefined),.,.,.,.,.
CCOc1ccc(OCC)c(NC(=O)CN2CCN(c3cccc(C)c3)C(C)C2)c1 (centres undefined),?,.,13.1µM,.,.
CC(=O)Nc1ccc(C(=O)N/N=C(\C)CC(=O)Nc2ccc(OCc3ccccc3)cc2)cc1,.,.,.,.,18
